Results filed as inconclusive are left out. Entries that show only a call come without a potency. Values without a mark were called inactive. Active and inactive are the calls of the source. Unless noted, calls come from the whole dose curve; as a rule, active = well fitted curve in the direction sought with a large enough effect; inconclusive = small, poorly fitted or top-dose-only effect, or another doubt; inactive = no such curve, though single readings can be large; an effect the other way counts as inactive or inconclusive.
Assays:
[1] = qHTS for Inhibitors of Plasmodium falciparum (DD2) proliferation (AID 504314); note: potency is the fitted concentration of half-maximal effect;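 for activity, negative = inhibition: parasite DNA measured by SYBR Green fluorescence after red cell lysis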
Summary of the method: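 P. falciparum Dd2 is grown in erythrocytes with test compound for 72 h at 37C under 5% CO2. Growth is scored by SYBR Green I fluorescence after detergent lysis, relative to artemisinin (0.29 uM) and DMSO controls.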

[2] = qHTS for Inhibitors of Plasmodium falciparum (HB3) proliferation (AID 504318); note: nearly all actives have a fitted effect of over 60% in size; note: potency is the fitted concentration of half-maximal effect
Summary of the method: (§1)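 Parasite growth measured as SYBR Green DNA fluorescence (ex 485, em 535 nm) after overnight lysis following 72 h culture at 37 °C, 0.3% parasitemia, 2.5% hematocrit. Values normalized against DMSO and 0.29 uM artemisinin controls, with plate-stack correction.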

[3] = qHTS for Inhibitors of Plasmodium falciparum (CP250) proliferation (AID 504320)
Summary of the method: as §1

[4] = target: Atrial natriuretic peptide receptor 1 (Homo sapiens) (UniProt P16066); assay: Natriuretic polypeptide receptor (hNpr1) antagonism - Pilot CMLD screen (AID 1347052; calls by dose curve;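 note: HEK293 cells with hNpr1 stimulated by hNppA peptide at 0.1 nM; cGMP level read as GloSensor luciferase luminescence after agonist stimulation; series mostly up to about 9.2 µM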)
Atrial natriuretic peptide receptor 1 (Homo sapiens), sequence (P16066 whole entry, looked up): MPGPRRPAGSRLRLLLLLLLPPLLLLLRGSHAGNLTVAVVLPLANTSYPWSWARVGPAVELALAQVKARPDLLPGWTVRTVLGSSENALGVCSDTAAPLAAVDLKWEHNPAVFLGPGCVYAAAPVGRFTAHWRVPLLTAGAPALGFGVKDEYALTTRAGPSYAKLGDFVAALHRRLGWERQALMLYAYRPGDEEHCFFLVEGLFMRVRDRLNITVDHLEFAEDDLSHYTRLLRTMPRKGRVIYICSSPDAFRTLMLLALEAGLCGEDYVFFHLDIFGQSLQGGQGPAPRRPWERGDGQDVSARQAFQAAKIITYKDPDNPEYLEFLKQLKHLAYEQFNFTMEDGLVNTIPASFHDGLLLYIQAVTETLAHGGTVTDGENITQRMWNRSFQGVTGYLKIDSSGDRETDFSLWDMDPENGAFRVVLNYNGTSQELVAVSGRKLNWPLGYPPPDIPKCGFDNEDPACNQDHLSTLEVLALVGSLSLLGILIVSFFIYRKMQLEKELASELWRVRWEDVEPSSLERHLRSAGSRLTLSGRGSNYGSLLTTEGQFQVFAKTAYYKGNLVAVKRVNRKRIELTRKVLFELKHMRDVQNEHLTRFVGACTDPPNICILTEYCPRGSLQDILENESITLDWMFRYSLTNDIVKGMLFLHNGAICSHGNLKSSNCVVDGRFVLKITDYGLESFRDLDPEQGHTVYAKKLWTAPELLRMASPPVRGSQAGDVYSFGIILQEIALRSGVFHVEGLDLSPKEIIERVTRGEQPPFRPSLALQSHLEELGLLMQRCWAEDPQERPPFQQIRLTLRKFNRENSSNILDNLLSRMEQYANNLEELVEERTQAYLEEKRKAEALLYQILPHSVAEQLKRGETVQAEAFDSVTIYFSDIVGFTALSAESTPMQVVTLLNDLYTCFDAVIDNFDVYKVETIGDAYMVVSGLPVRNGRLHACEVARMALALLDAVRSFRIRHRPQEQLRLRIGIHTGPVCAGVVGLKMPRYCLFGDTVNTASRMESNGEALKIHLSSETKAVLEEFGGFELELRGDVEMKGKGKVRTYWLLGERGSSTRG

[5] = qHTS for Inhibitors of Plasmodium falciparum (7G8) proliferation (AID 504316); note: nearly all actives have a fitted effect of over 65% in size; note: potency is the fitted concentration of half-maximal effect; for activity change, negative = inhibition: series mostly up to about 6.7 µM
Summary of the method: as §1

[6] = target: Cytochrome P450 2C9 (Homo sapiens) (UniProt P11712); assay: qHTS Assay for Inhibitors and Substrates of Cytochrome P450 2C9 (AID 883); note: nearly all actives have a fitted effect of over 60% in size
Cytochrome P450 2C9 (Homo sapiens), sequence (P11712 whole entry, looked up): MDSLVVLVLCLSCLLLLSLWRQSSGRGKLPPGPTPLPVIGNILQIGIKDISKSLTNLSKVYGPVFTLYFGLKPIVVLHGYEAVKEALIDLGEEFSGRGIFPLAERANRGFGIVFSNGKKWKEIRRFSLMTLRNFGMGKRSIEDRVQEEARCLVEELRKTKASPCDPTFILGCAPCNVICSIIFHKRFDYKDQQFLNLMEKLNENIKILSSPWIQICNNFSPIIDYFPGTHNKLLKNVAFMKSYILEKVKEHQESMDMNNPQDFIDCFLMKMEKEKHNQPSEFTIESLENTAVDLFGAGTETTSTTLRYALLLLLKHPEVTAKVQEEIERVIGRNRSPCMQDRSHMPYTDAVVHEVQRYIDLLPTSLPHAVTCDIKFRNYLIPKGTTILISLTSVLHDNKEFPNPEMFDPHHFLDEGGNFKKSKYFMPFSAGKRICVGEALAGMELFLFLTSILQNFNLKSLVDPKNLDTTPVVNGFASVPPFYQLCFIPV
Summary of the method: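 CYP2C9 deoxyluciferin hydroxylation, 37C, 60 min with NADPH regeneration; 10nM enzyme, 100uM Luciferin-H (KM). Glo detection reagent stopped reaction; luminescence normalized to sulphaphenazole (57uM) full inhibition.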

[7] = target: Cytochrome P450 3A4 (Homo sapiens) (UniProt P08684); assay: qHTS Assay for Inhibitors and Substrates of Cytochrome P450 3A4 (AID 884); note: series mostly up to about 57 µM; nearly all actives have a fitted effect of over 50% in size
Cytochrome P450 3A4 (Homo sapiens), sequence (P08684 whole entry, looked up): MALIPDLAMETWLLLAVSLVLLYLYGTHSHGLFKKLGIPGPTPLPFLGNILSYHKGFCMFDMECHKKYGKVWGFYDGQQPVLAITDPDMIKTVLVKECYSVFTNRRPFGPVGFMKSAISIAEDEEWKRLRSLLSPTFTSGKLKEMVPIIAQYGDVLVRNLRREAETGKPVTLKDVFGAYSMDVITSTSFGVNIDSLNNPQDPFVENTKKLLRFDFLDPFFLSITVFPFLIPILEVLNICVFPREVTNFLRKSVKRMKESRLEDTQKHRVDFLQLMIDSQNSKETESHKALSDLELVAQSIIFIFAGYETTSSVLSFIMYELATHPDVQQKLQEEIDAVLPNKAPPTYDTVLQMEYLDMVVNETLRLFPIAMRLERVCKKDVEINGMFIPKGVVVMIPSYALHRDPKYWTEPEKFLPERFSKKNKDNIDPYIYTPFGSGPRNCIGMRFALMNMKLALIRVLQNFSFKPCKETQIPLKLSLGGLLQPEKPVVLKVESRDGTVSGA
Summary of the method: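 Luminescent readout of luciferin produced by CYP3A4 (20 nM) dealkylation of Luciferin-PPXE, 25 uM (its KM). NADPH-driven reaction ran 60 min at RT after 10 min compound preincubation; data scaled to 57 uM ketoconazole as 100% inhibition.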

[8] = target: Cytochrome P450 2D6 (Homo sapiens) (UniProt P10635); assay: qHTS Assay for Inhibitors and Substrates of Cytochrome P450 2D6 (AID 891);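 note: luciferin methyl ether substrate demethylated by CYP2D6 with NADPH regeneration; nearly all actives have a fitted effect of over 60% in size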
Cytochrome P450 2D6 (Homo sapiens), sequence (P10635 whole entry, looked up): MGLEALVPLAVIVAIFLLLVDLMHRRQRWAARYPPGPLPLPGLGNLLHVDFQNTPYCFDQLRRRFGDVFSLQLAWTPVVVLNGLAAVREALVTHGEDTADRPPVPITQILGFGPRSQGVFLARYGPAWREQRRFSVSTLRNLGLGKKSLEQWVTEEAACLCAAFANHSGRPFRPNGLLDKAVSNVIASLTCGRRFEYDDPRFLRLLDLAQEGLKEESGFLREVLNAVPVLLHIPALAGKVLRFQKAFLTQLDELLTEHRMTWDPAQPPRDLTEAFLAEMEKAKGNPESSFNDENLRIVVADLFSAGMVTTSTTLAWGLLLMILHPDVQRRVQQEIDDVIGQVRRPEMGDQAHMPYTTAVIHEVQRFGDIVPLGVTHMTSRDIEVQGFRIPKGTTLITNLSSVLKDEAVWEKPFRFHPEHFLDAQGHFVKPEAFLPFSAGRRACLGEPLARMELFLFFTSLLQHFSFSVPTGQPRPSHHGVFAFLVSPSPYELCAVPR
Summary of the method: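 Luminescent read-out of luciferin formed by 5 nM human CYP2D6 demethylating 30 uM Luciferin-ME EGE (Km level) over 60 min at room temperature after NADPH regeneration addition. Data normalized to full inhibition by 1.43 uM quinidine.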

[9] = target: Cytochrome P450 2C19 (Homo sapiens) (UniProt P33261); assay: qHTS Assay for Inhibitors and Substrates of Cytochrome P450 2C19 (AID 899); note: nearly all actives have a fitted effect of over 60% in size
Cytochrome P450 2C19 (Homo sapiens), sequence (P33261 whole entry, looked up): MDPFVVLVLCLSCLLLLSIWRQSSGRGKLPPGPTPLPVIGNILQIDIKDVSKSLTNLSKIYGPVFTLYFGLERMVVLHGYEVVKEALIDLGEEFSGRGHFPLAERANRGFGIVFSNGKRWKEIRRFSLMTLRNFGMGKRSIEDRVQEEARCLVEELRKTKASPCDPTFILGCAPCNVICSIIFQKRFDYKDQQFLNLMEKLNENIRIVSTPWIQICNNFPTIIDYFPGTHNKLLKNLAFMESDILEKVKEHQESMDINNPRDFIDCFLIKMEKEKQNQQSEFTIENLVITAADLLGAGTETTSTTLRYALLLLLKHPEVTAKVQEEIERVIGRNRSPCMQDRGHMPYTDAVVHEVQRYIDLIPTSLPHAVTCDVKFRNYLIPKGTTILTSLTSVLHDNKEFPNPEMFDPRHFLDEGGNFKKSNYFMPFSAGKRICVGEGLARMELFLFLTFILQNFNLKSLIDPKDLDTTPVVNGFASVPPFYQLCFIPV
Summary of the method: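 In 50mM KPO4, the reaction held 5nM enzyme and KM-level (10uM) Luciferin-H EGE; it ran 60 min at 37C after NADPH regeneration and a 10 min compound preincubation. Luminescence values were scaled to 57uM ketoconazole as complete inhibition.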

CC(=O)OC[C@H]1O[C@@H](ON=C(C)CCN2CCCCc3nc(C)c(C)cc32)[C@H](OC(C)=O)[C@@H](OC(C)=O)[C@H]1OC(C)=O
Potency [1]: inactive
Potency [2]: inactive
Potency [3]: inactive
Potency [4]: inactive

CCCCc1cc2c(cn1)=C(OC(=O)c1cnc3ccccc3n1)C(C)(OC(=O)CC)C(=O)C=2 (stereo not drawn)
activity, negative = inhibition [1]: 2.28% [at 1.12 µM]
Potency [5]: 1.69 µM (active)
Potency [3]: inactive
Potency [4]: inactive

CC1=C[C@@H](COCc2ccccc2)O[C@@]2(C1)C(=O)N(Cc1ccc(Br)cc1)c1ccccc12
Potency [1]: inactive
Potency [5]: inactive
Potency [3]: inactive
Potency [4]: inactive

COC(=O)C1=C(C)N(Cc2ccccc2)C(=NCc2ccccc2)NC1c1ccccc1 (stereo not drawn)
Potency [1]: inactive
Potency [2]: inactive
Potency [4]: inactive

COC1=C[C@H](C(=O)NCCNC(C)=O)[C@@]2(C)Cc3ccccc3[C@@H]2CC1=O
Potency [1]: inactive
Potency [2]: inactive
Potency [3]: inactive
Potency [4]: inactive

COC(=O)C1=C(C(=O)OC)[C@@H]2N(C)c3ccc(OC)cc3[C@@]23C[C@@H](C(=O)OC)N(C(=O)c2cc(C)oc2C)C3=N1
Potency [1]: inactive
Potency [5]: inactive
Potency [3]: inactive
Potency [4]: inactive

C=CC[C@@H]1C=C(C(=O)OC)N(C(=O)C(F)(F)F)[C@@H](c2ccccc2Br)[C@@H]1C
Potency [1]: inactive
Potency [2]: inactive
Potency [4]: inactive

COc1ccc(C(=O)Oc2cc(OC)cc(OC)c2C(C)=O)cc1
activity change, negative = inhibition [6]: 19.9% [at 11.4 µM]
activity change, negative = inhibition [7]: -16.9% [at 11.4 µM]
activity change, negative = inhibition [8]: 5.18% [at 11.4 µM]
activity, negative = inhibition [9]: 27.9% [at 11.4 µM]
Potency [1]: inactive
Potency [5]: inactive
Potency [2]: inactive
Potency [3]: inactive
Potency [4]: inactive

C[C@@H]1CC[C@H]2C(=O)O[C@@H](Cc3ccccc3)CN2[C@@H]1c1ccc(Br)cc1
Potency [1]: inactive
Potency [5]: inactive
Potency [3]: inactive
Potency [4]: inactive

C=CCOC(=O)N[C@@H](Cc1ccccc1)C(C(=O)OC)=C(C)NCc1ccccc1
Potency [1]: inactive
Potency [5]: inactive
Potency [3]: inactive
Potency [4]: inactive

COc1ccc2c(c1)[C@@H](NC(=O)C(F)(F)F)[C@@H]1CCCC[C@]21c1ccccc1
Potency [1]: inactive
Potency [5]: inactive
Potency [3]: inactive
Potency [4]: inactive

CCN(CC)CCCN1C(=O)C2=C(C1=O)C1N(C)c3ccccc3[C@@]13C[C@@H](CO)N(C(=O)CCC(=O)OC)C3=N2 (stereo partly drawn)
Potency [1]: inactive
Potency [5]: inactive
Potency [3]: inactive
Potency [4]: inactive

COC(=O)C=P(c1ccccc1)(c1ccccc1)c1ccccc1
Potency [1]: inactive
Potency [5]: inactive
Potency [3]: inactive
Potency [4]: inactive

COC(=O)C(C(=O)OC)[C@H]1c2ccccc2[C@@H]2C(=C[C@@H](C)[C@H]3C(=O)N(c4ccccc4)C(=O)[C@H]32)N1C(=O)OC
Potency [1]: inactive
Potency [2]: inactive
Potency [4]: inactive

COC(=O)[C@@]1(C=C2c3ccc(F)cc3[C@@H](OC)[C@@H]2C)[C@@H]2C=CC[C@@H]21
Potency [1]: inactive
Potency [5]: inactive
Potency [3]: inactive
Potency [4]: inactive

CC1(O)C(=O)C=C2C=C(CCCCOCc3ccccc3)OC=C2C1=O (stereo not drawn)
activity change, negative = inhibition [6]: -27.6% [at 11.4 µM]
activity change, negative = inhibition [7]: -25.3% [at 11.4 µM]
activity change, negative = inhibition [8]: -3.73% [at 11.4 µM]
activity, negative = inhibition [9]: -23.3% [at 11.4 µM]
Potency [1]: inactive
Potency [5]: inactive
Potency [3]: inactive
Potency [4]: inactive

CC1=CC[C@@H](COc2ccccc2)O[C@@]2(C1)C(=O)Nc1ccccc12
Potency [1]: inactive
Potency [2]: inactive
Potency [4]: inactive

C=CCOC(=O)N[C@H](c1cccc(C(F)(F)F)c1)C(C(C)=O)C(C)=O
Potency [1]: inactive
Potency [2]: inactive
Potency [4]: inactive

COc1cc2c(c(OC)c1)[C@H](C=Cc1ccccc1)[C@@H]([C@H](O)CO)OC2
Potency [1]: inactive
Potency [5]: inactive
Potency [2]: inactive
Potency [3]: inactive
Potency [4]: inactive

COc1cc2c(cc1OC)[C@@H]1O[C@](CCCCN3C(=O)c4ccccc4C3=O)(C2)OC2=C1C(=O)OC1(CCCCC1)C2
Potency [1]: 1.69 µM (active)
Potency [2]: 1.9 µM (active)
Potency [3]: inactive
Potency [4]: inactive

C=CC[C@@]1(c2ccc(Br)cc2OC)Oc2ccccc2-c2nccnc21
Potency [1]: inactive
Potency [5]: inactive
Potency [3]: inactive
Potency [4]: inactive

O=C1[C@H]2[C@@H]3[C@@H](O)[C@H](O)CC(=NOCc4ccccc4)[C@H]3CC[C@H]2C(=O)N1Cc1ccc2c(c1)OCO2
Potency [1]: inactive
Potency [5]: inactive
Potency [3]: inactive
Potency [4]: inactive

CCN1C(=NCc2ccc(OC)cc2)NC(c2cccc(F)c2)C(C(=O)OC)=C1C (stereo not drawn)
Potency [1]: inactive
Potency [5]: inactive
Potency [2]: inactive
Potency [3]: inactive
Potency [4]: inactive

C=C(C)CCCN1C=C(C(=O)OCC)C(c2ccccc2)NC1=O (stereo not drawn)
Potency [1]: inactive
Potency [2]: inactive
Potency [3]: inactive
Potency [4]: inactive

C[C@@H]1CC2=CCCC2[C@]2(O1)C(=O)N(Cc1ccc(Br)cc1)c1cccc(Br)c12 (stereo partly drawn)
Potency [1]: inactive
Potency [5]: inactive
Potency [3]: inactive
Potency [4]: inactive

COC(=O)N[C@@H](c1cccc(F)c1)[C@@H](C)[N+](=O)[O-]
Potency [1]: inactive
Potency [5]: inactive
Potency [2]: inactive
Potency [3]: inactive
Potency [4]: inactive

COCn1c2ccccc2c2nnc(C(=O)O)nc21
activity change, negative = inhibition [6]: -6.97% [at 11.4 µM]
activity change, negative = inhibition [7]: -11.5% [at 11.4 µM]
activity, negative = inhibition [9]: 65.8% [at 11.4 µM]
Potency [1]: inactive
Potency [5]: inactive
Potency [3]: inactive
Potency [4]: inactive

O=C(NN=C1C[C@@H](O)[C@H](O)[C@H]2[C@@H]3C(=O)N(Cc4ccc5c(c4)OCO5)C(=O)[C@@H]3CC[C@H]12)OCc1ccccc1
Potency [1]: inactive
Potency [2]: inactive
Potency [4]: inactive

COC(=O)N[C@@H](C=Cc1ccccc1)[C@@H](C)[N+](=O)[O-]
Potency [1]: inactive
Potency [5]: inactive
Potency [3]: inactive
Potency [4]: inactive

COC1(C#C[C@@H]2C=C[C@H](OC(C)=O)[C@@H](COC(C)=O)O2)CCCCC1
Potency [1]: inactive
Potency [5]: inactive
Potency [3]: inactive
Potency [4]: inactive

CC(Nc1oc(-c2ccccc2)nc1C(C)(C)C)c1ccccc1 (stereo not drawn)
Potency [1]: inactive
Potency [5]: inactive
Potency [3]: inactive
Potency [4]: inactive

CCCCC#C[C@@H]1C=C[C@H](Oc2ccc(C(=O)OC)cc2)[C@@H](COC(=O)OCC)O1
Potency [1]: inactive
Potency [2]: inactive
Potency [3]: inactive
Potency [4]: inactive

CC(=O)OC[C@H]1O[C@@H](ON=C(C)CCC(=O)OC[C@H]2O[C@H](C#Cc3ccccc3)C=C[C@H]2Oc2ccc(C)cc2)[C@H](OC(C)=O)[C@@H](OC(C)=O)[C@H]1OC(C)=O
Potency [1]: inactive
Potency [2]: inactive
Potency [3]: inactive
Potency [4]: inactive

CC1(OC(=O)c2ccc(Cl)nc2)C(=O)Cc2cc(-c3ccsc3)ncc2C1=O (stereo not drawn)
activity, negative = inhibition [1]: -1.5% [at 1.12 µM]
Potency [2]: inactive
Potency [3]: inactive
Potency [4]: inactive

CCOC(=O)C1(C(=O)OCC)CC2=C(C=CC3=C(C=C2)CC(C(=O)OCC)(C(=O)OCC)C3)C1
Potency [1]: inactive
Potency [3]: inactive
Potency [4]: inactive

COC(=O)N[C@@H](c1ccccc1)C(C(=O)OC)C(=O)OC
Potency [1]: inactive
Potency [3]: inactive
Potency [4]: inactive

CCCCCCCC1Cc2ccccc2C(C(C(=O)OC)C(=O)OC)N1C(=O)OC (stereo not drawn)
Potency [1]: inactive
Potency [3]: inactive
Potency [4]: inactive

COCOc1c2c(c(OCOC)c3c(OCOC)cccc13)C(=NNS(=O)(=O)c1ccc(C)cc1)C1=C2CCCC1
Potency [1]: inactive
Potency [3]: inactive
Potency [4]: inactive

COC(=O)N[C@H](C(C(=O)OC)=C(C)NCc1ccccc1)c1ccccc1
Potency [1]: inactive
Potency [3]: inactive
Potency [4]: inactive

COc1ccc2c(c1)[C@@]1(OCCC=C[C@@H]1C)C(=O)N2CC=C(C)CCC=C(C)C
Potency [1]: inactive
Potency [2]: inactive
Potency [3]: inactive
Potency [4]: inactive

C=CC[C@@H]1C=C[C@H](ON=C2c3cc(OC)ccc3O[C@H](c3cccc(OC)c3)[C@@H]2O)[C@H](CO)O1
Potency [1]: inactive
Potency [2]: inactive
Potency [3]: inactive
Potency [4]: inactive

COc1ccc2c(c1)CO[C@H]([C@H](O)CO)[C@H]2C=Cc1ccccc1
Potency [1]: inactive
Potency [3]: inactive
Potency [4]: inactive

CC12C=C(C=Cc3ccc(C(F)(F)F)cc3)C(C)(C1)C(c1ccc(C(F)(F)F)cc1)CC2=O (stereo not drawn)
Potency [1]: inactive
Potency [3]: inactive
Potency [4]: inactive

COc1cc(C(CC2=C(c3ccccc3)Cc3ccccc32)NC(=O)C(F)(F)F)cc(OC)c1OC (stereo not drawn)
Potency [1]: inactive
Potency [3]: inactive
Potency [4]: inactive

Cc1ccccc1Nc1oc(-c2ccccc2)nc1C=Cc1ccccc1
Potency [1]: inactive
Potency [3]: inactive
Potency [4]: inactive

C=C(Br)CO[C@@H]1C=C[C@@H](c2ccccc2)O[C@@H]1COC
Potency [1]: inactive
Potency [2]: inactive
Potency [3]: inactive
Potency [4]: inactive

C=CCC12C=C(OC)C(=O)C(C1=O)C1c3ccccc3CC12 (stereo not drawn)
Potency [1]: inactive
Potency [2]: inactive
Potency [3]: inactive
Potency [4]: inactive

Cc1cc(C)c(-c2cc([C@H](C)ON=C[C@@H](C)[C@H](OCc3ccccc3)C(C)C)on2)c(C)c1
Potency [1]: inactive
Potency [2]: inactive
Potency [3]: inactive
Potency [4]: inactive

C=C(COC)C1=CCC(C(=O)OC)(C(=O)OC)[C@@H](C[N+](=O)[O-])c2ccccc21
Potency [1]: inactive
Potency [2]: inactive
Potency [3]: inactive
Potency [4]: inactive

COC(=O)N1[C@H]2CC[C@@]3(C)C=C(C)O[C@]1(C)C3c1ccccc12
Potency [1]: inactive
Potency [2]: inactive
Potency [3]: inactive
Potency [4]: inactive

C=C(C(C)=O)C(O)c1ccco1 (stereo not drawn)
Potency [1]: inactive
Potency [3]: inactive
Potency [4]: inactive

CC(C)=CCCC(C)=CCN1C(=O)[C@]2(O[C@H](C)CC3=CCCC32)c2c(Br)cccc21 (stereo partly drawn)
Potency [1]: inactive
Potency [3]: inactive
Potency [4]: inactive

CC(CCN1CCCc2nc(C)c(C)cc21)=NOC[C@@H](O)[C@H]1O[C@@H]2OC(C)(C)O[C@H]2[C@@H]1O
Potency [1]: inactive
Potency [3]: inactive
Potency [4]: inactive

CC(Nc1oc(-c2ccccc2)nc1-c1ccccc1)c1ccccc1 (stereo not drawn)
Potency [1]: inactive
Potency [2]: inactive
Potency [3]: inactive
Potency [4]: inactive
